The record followed here is PubChem BioAssay AID2662 (National Center for Advancing Translational Sciences (NCATS), 2010).

The whole screen tested about 290,000 compounds, of which about 110 (0.038%) were called active. A call without a number means that no potency is given here. Not shown: some 3% with an inconclusive outcome. The call rests on the fitted dose curve; in most records, active means well fitted inhibition curve with a large enough effect in the polarisation, with a control signal flat (not every such curve was filed as active); inconclusive means small, poorly fitted or top-dose-only effect, or effect the other way, or a change in a side signal; inactive means no such curve, though single readings can be large or run the other way; the % refers to the polarisation. The full list was thinned out, with actives kept by preference.
Potency means the concentration at half of the fitted maximal effect.

Sequence of Histone-lysine N-methyltransferase 2A (Homo sapiens) (Q03164 whole entry, looked up, the tested form may be a part): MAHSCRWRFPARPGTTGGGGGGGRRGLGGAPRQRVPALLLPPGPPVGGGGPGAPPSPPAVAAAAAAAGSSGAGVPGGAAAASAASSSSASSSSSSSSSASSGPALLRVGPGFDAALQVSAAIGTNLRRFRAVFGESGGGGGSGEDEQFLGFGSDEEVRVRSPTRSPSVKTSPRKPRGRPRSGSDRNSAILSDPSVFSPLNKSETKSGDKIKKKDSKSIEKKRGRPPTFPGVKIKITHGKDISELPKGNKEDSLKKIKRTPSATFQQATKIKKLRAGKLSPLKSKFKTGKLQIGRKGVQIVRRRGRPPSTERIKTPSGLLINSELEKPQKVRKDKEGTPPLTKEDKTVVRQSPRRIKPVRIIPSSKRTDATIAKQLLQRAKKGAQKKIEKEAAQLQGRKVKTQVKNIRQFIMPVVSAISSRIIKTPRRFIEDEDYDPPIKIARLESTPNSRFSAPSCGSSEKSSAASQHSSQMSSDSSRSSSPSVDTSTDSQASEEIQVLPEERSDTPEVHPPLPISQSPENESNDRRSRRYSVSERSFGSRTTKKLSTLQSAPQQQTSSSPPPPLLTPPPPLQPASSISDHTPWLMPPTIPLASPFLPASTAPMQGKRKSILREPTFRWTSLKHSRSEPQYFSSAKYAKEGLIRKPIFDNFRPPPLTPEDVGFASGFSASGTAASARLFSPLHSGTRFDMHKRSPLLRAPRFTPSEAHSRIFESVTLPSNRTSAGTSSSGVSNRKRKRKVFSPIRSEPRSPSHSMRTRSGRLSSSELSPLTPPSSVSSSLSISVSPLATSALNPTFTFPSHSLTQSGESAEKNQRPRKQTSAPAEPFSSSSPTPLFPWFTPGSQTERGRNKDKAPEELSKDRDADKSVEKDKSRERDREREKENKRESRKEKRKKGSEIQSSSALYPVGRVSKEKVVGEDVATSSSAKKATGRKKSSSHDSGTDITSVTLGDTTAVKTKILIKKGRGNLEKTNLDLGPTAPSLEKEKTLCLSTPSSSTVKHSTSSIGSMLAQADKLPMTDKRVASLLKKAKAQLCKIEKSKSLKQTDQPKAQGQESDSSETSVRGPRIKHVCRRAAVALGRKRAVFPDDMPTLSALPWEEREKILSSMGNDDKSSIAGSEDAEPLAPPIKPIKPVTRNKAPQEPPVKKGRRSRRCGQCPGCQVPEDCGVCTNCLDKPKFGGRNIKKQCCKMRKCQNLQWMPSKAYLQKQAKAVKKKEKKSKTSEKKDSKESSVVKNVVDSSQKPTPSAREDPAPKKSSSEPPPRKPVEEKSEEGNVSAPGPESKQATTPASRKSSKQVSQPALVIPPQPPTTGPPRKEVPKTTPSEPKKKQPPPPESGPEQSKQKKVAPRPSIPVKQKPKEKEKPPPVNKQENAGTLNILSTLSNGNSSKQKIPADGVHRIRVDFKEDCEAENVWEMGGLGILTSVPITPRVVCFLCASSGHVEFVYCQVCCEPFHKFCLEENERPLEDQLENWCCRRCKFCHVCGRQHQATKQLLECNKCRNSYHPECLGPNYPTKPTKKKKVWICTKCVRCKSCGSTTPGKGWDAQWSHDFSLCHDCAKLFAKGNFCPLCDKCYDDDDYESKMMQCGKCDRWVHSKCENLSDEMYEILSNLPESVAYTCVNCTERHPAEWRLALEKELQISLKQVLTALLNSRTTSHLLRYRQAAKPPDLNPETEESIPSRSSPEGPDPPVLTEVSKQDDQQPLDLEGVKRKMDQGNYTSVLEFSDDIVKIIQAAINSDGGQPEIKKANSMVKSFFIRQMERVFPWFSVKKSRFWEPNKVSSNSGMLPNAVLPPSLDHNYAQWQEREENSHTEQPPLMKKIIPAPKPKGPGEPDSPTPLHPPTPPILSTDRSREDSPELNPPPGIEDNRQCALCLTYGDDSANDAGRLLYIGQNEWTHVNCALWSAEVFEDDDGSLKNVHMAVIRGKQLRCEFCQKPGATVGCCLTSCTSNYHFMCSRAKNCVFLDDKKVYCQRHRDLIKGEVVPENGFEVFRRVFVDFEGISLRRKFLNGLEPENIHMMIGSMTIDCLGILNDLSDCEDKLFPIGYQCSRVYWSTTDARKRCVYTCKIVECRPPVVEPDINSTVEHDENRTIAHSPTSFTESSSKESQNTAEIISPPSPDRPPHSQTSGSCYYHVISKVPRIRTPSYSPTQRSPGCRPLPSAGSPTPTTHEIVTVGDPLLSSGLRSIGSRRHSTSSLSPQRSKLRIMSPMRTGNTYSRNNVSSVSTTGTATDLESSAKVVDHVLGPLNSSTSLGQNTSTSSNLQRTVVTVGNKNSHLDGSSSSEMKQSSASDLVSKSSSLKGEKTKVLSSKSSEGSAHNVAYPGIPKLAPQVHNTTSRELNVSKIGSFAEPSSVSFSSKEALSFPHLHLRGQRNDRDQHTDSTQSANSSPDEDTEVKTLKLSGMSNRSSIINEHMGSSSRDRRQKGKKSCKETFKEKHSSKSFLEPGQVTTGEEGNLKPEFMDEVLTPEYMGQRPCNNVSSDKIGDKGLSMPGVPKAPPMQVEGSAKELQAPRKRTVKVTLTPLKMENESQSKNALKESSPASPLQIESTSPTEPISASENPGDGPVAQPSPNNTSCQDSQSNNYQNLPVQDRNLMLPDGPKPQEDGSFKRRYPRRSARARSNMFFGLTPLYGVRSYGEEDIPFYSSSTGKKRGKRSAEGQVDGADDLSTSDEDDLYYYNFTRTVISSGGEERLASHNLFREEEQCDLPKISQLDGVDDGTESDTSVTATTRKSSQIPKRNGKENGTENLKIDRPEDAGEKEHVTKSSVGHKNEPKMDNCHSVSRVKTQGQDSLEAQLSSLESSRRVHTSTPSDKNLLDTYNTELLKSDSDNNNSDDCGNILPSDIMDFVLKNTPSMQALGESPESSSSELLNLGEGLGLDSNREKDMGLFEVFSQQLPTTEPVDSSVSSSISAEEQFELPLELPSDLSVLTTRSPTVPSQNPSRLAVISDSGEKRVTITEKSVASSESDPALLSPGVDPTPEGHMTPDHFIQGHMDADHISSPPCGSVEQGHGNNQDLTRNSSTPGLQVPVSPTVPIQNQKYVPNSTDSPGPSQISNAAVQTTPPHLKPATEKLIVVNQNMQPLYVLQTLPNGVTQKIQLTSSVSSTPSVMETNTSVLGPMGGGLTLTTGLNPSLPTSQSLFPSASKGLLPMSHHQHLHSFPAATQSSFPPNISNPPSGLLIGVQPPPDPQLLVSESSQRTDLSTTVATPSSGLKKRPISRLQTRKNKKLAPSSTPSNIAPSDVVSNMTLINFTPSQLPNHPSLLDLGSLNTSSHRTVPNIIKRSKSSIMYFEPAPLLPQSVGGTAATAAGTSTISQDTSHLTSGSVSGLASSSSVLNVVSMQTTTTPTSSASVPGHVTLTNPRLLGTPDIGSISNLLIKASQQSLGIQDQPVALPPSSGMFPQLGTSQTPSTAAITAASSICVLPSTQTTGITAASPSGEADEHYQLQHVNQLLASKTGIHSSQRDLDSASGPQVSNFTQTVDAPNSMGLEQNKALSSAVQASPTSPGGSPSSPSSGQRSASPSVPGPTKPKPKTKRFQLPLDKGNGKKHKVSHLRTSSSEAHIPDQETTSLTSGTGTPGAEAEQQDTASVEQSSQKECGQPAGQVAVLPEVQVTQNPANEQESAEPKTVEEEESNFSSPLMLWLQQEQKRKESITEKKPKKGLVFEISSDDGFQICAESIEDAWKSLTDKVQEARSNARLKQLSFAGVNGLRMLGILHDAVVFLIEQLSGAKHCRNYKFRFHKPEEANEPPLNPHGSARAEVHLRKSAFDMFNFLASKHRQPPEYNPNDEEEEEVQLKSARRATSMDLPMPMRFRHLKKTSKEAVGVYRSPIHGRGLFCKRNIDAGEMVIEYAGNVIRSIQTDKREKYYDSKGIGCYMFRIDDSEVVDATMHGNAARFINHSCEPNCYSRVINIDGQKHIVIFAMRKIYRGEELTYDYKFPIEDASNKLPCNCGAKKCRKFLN

The test addresses Histone-lysine N-methyltransferase 2A (Homo sapiens) (UniProt Q03164). Description: qHTS Fluorescence Polarization Assay for Inhibitors of MLL CXXC domain - DNA interaction. The settings on record: MLL-CXXC / FITC-HOXA9 DNA fluorescence polarization; series mostly up to 115 µM. From the text:
NIH Chemical Genomics Center [NCGC] NIH Molecular Libraries Probe Production centers Network [MLPCN] MLPCN Grant: DA027717-01A1 Assay Submitter (PI): John Bushweller NCGC Assay Overview: The MLL (Mixed Lineage Luekemia) gene is involved in chromosomal translocation that results in either acute lymphoid leukemia (ALL) or acute myeloid leukemia (AML). Chromasomal translocation of MLL gene is responsible for the fusion of N-terminal MLL to more than 60 different partner genes in frame. Many of the MLL partner genes contain transcription activation domains or function as transcriptional activators. Despite the heterogeneity of fusion partners, the N-terminus of MLL fusion proteins always consists of the N-terminal menin binding motif and the CXXC domain. The MLL-CXXC domain specifically recognizes unmethylated CpG sequences of the HOX-A gene. Disruption of the MLL-CXXC and HOX-A gene interaction leads to down regulation of HOX-A gene expression and may potentially reverse leukemogenesis. We have miniaturized and optimized an in-vitro assay to screen for inhibitors of the MLL-CXXC domain and HOX-A DNA interaction, which could have utility in MLL fusion leukemias.
The affinity purified MLL-CXXC domain, unlabeled HOX-A9 DNA strand, fluorescein (FLSN) labeled HOX-A9 DNA strand were kindly supplied by the laboratory of Dr. John Bushweller, University of Virginia. All reagents were stored in single use aliquots at -80C. Assay Reagents: Assay buffer: 50 mM TRIS-HCl pH 7.5, 50 mM NaCl, 1 mM DTT. Add 0.05% BSA prior to reaction setup. Assay Procedure: 1.Dispense 1 ul of a 7 uM MLL-CXXC solution prepared in assay buffer into column 1-48. 2.Transfer 23 nl of compounds and unlabeled HOX-A9 per well. 3.Incubate for 5 minutes at ambient. 4.Dispense 1ul of a 50 nM FLSN-HOX-A9 solution prepared in assay buffer into columns 1-48 5.Centrifuge for 30 seconds at 1000 RPM. 6.Incubate for 30 minutes at ambient. 7.Read using the Envision reader fluorescent polarization protocol.
For orientation: qHTS replaces the single test concentration by a dilution series.
As to `O=C(OCC1O[C@@H](OC(=O)c2cc(O)c(O)c(O)c2)[C@@H](OC(=O)c2cc(O)c(O)c(O)c2)[C@@H](OC(=O)c2cc(O)c(O)c(O)c2)[C@@H]1OC(=O)c1cc(O)c(O)c(O)c1)c1cc(O)c(O)c(O)c1` (stereo not given in full), the Potency is 31.6 µM (active).
For the compound `CCOC(=O)C(NS(=O)(=O)c1ccc(C)cc1)(C(F)(F)F)P(=O)(OCC(C)C)OCC(C)C` (stereo not given), the Potency entry is “inactive”.
For the compound `CC(C)COC(=O)n1c(=O)oc2ccc(S(=O)(=O)N3CCCCC3)cc21`, the Potency entry was “inactive”.
As for `COC([CH2][Hg])CNC(=O)c1ccccc1OCC(=O)O` (stereo not given), the Potency result was “inactive”.
As for `CN1CCCC(=C(c2cccs2)c2cccs2)C1`, the Potency result is “inactive”.
